Source: PubChem BioAssay
Potency and affinity values are given separately. Inconclusive results are not listed. Activity calls are given as the source filed them. Unless noted, how the calls were made is not given here.

Legend:
[1] = cytotoxicity in PAX8-dependent RMG-1 cells, dose response, cell-based, cherry-pick (AID 687029;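 active means signal drop whose fitted half-maximal concentration is at most twice the top valid dose, in every test run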;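 further: cells exposed to compound for 96 hours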)
[2] = cytotoxicity in IOSE-T80 ovarian epithelial cells, dose response, selectivity assay for PAX8 inhibitor project, cell-based, cherry-pick (AID 687032;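 active means fitted half-maximal concentration for viability loss no higher than twice the top valid dose, in every repeat run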;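 further: cells exposed to compound for 96 h before reading; 0% = neutral control wells and -100% = 2 µM mitoxantrone kill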)
[3] = inhibitors of CMV-promoter luciferase reporter, dose response, counter-screen for Pax8 inhibitor project, cell-based, HEK293, luminescence, dry powder (AID 743020;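 active means signal-lowering compounds whose fitted half-maximal concentration is at or below twice the top tested dose in every run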;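 further: HEK293 cells stably expressing the CMV luciferase reporter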)
[4] = non-specific cell cytotoxicity, dose response, cytotoxicity control for PAX8 inhibitor project, plate reader, dry powder samples (AID 743021)
[5] = IGROV1 ovarian cancer cell cytotoxicity, dose response, PAX8 inhibitor project, plate reader, dry powder samples (AID 743043);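 further: more negative means fewer viable cells or more cytotoxicity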
[6] = NIH:OVCAR-3 ovarian cancer cell cytotoxicity, dose response, PAX8 inhibitor project, plate reader, dry powder samples (AID 743044); conditions: max activity: at 35 µM, stronger effect = lower value unless noted
[7] = IOSE-T80 ovarian epithelial cell cytotoxicity, dose response, cytotoxicity control for PAX8 inhibitor project, plate reader, dry powder samples (AID 743045);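 further: 0% = neutral control median and -100% = positive control median; more negative values mean more cell killing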
[8] = A2780 ovarian cancer cell cytotoxicity, dose response, cytotoxicity control, plate reader, dry powder samples (AID 743046);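 further: 0% = neutral control wells and -100% = cytotoxic reference compound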
[9] = cytotoxicity in OVCAR8 ovarian cancer cells, dose response, PAX8 project, cell-based, plate reader, dry powder samples (AID 743197)

C[C@@H]1CN([C@@H](C)CO)C(=O)c2cc(NC(=O)Nc3ccc(C(F)(F)F)cc3)ccc2O[C@@H](C)CCCCO[C@H]1CN(C)Cc1ccc(Cl)c(Cl)c1
inactive: outcome [1] | outcome [2] | outcome [3] | outcome [4] | outcome [5] | max activity [6] -12.8% [at 0.26 µM, stronger effect = lower value] | outcome [7] | outcome [8] | outcome [9]

C[C@@H]1CCCCO[C@@H](CN(C)C(=O)Nc2ccccc2)[C@H](C)CN([C@H](C)CO)C(=O)c2cc(NC(=O)Nc3ccc(C(F)(F)F)cc3)ccc2O1
inactive: outcome [1] | outcome [2] | activity change, negative = inhibition [3] 5.92% [at 8 µM] | outcome [4] | outcome [5] | max activity [6] 33.8% [at 16 µM, stronger effect = lower value] | outcome [7] | outcome [8] | outcome [9]

C[C@H]1CCCCO[C@@H](CN(C)C(=O)c2ccccc2)[C@@H](C)CN([C@@H](C)CO)C(=O)c2cc(NC(=O)Nc3ccc(C(F)(F)F)cc3)ccc2O1
inactive: outcome [1] | outcome [2] | outcome [3] | outcome [4] | outcome [5] | max activity [6] 13.2% [at 1.1 µM, stronger effect = lower value] | outcome [7] | outcome [8] | outcome [9]

CCCC#Cc1ccc([C@@H]2[C@H]3CN(S(=O)(=O)c4ccccc4F)CCCCN3[C@H]2CO)cc1
inactive: outcome [1] | outcome [2] | outcome [3] | outcome [4] | outcome [5] | max activity [6] 36.9% [at 8 µM, stronger effect = lower value] | outcome [7] | outcome [8] | outcome [9]

O=C(C[C@H]1CC[C@@H]2[C@H](COC[C@@H](O)CN2Cc2ccc(F)cc2)O1)NCc1ccccc1Cl
inactive: outcome [1] | outcome [2] | outcome [3] | outcome [4] | outcome [5] | max activity [6] 64.7% | outcome [7] | outcome [8] | outcome [9]

C[C@H](CO)N1C[C@H](C)[C@@H](CN(C)Cc2ccc(Cl)c(Cl)c2)OCCCC[C@H](C)Oc2ccc(NC(=O)Nc3ccccc3)cc2C1=O
inactive: outcome [1] | outcome [2] | outcome [3] | outcome [4] | outcome [5] | max activity [6] -26.8% [at 0.26 µM, stronger effect = lower value] | outcome [7] | outcome [8] | outcome [9]

Cc1cccc(S(=O)(=O)N2CC[C@@H]3[C@H](CO)Nc4ccc(C5=CCCCC5)cc4[C@@H]32)c1
inactive: outcome [1] | outcome [2] | outcome [3] | outcome [4] | outcome [5] | max activity [6] 25.1% [at 1.1 µM, stronger effect = lower value] | outcome [7] | outcome [8] | outcome [9]

C[C@@H]1CN([C@@H](C)CO)C(=O)Cc2cc(NC(=O)Nc3ccc(F)cc3)ccc2O[C@H]1CN(C)CC1CCCCC1
inactive: outcome [1] | outcome [2] | outcome [3] | outcome [4] | outcome [5] | max activity [6] 14.9% [at 2.1 µM, stronger effect = lower value] | outcome [7] | outcome [8] | outcome [9]

C[C@@H]1CN([C@@H](C)CO)C(=O)c2c(c3ccccc3n2C)-c2ccccc2CO[C@H]1CN(C)C(=O)Nc1ccc2c(c1)OCO2
inactive: outcome [1] | outcome [2] | outcome [3] | outcome [4] | outcome [5] | max activity [6] -21.8% [at 16 µM, stronger effect = lower value] | outcome [7] | outcome [8] | outcome [9]

C[C@@H]1CCCCO[C@H](CN(C)C(=O)Nc2ccc(C(F)(F)F)cc2)[C@@H](C)CN([C@@H](C)CO)C(=O)c2cc(NS(=O)(=O)c3cccs3)ccc2O1
inactive: outcome [1] | outcome [2] | outcome [3] | outcome [4] | outcome [5] | max activity [6] -19.5% [at 4.2 µM, stronger effect = lower value] | outcome [7] | outcome [8] | outcome [9]

C[C@@H]1CN([C@@H](C)CO)C(=O)Cc2cc(NC(=O)c3ccncc3)ccc2O[C@@H]1CN(C)Cc1ccc(-c2ccccc2)cc1
inactive: outcome [1] | outcome [2] | outcome [3] | outcome [4] | outcome [5] | max activity [6] 8.74% [at 0.26 µM, stronger effect = lower value] | outcome [7] | outcome [8] | outcome [9]

C[C@H](O)C#Cc1ccc2c(c1)O[C@H](CN(C)Cc1ccc(-c3ccccc3)cc1)[C@@H](C)CN([C@H](C)CO)S2(=O)=O
inactive: outcome [1] | outcome [2] | outcome [3] | outcome [4] | outcome [5] | max activity [6] 15.2% [at 16 µM, stronger effect = lower value] | outcome [7] | outcome [8] | outcome [9]

O=C(C[C@H]1CC[C@H]2[C@@H](COC[C@@H](O)CN2Cc2ccc(F)cc2)O1)NCc1ccccc1Cl
inactive: outcome [1] | outcome [2] | outcome [3] | outcome [4] | outcome [5] | max activity [6] -7.1% | outcome [7] | outcome [8] | outcome [9]

C[C@H](CO)N1C[C@H](C)[C@H](CN(C)C(=O)NC2CCCCC2)OCCCC[C@H](C)Oc2ccc(NC(=O)Nc3ccc(C(F)(F)F)cc3)cc2C1=O
inactive: outcome [1] | outcome [2] | outcome [3] | outcome [4] | outcome [5] | max activity [6] 11.8% [at 2.1 µM, stronger effect = lower value] | outcome [7] | outcome [8] | outcome [9]

Cc1ccc(S(=O)(=O)N(C)C[C@H]2OCCCC[C@@H](C)Oc3ccc(NS(=O)(=O)c4ccc(F)cc4)cc3C(=O)N([C@@H](C)CO)C[C@H]2C)cc1
inactive: outcome [1] | outcome [2] | outcome [3] | outcome [4] | outcome [5] | max activity [6] -18.9% [at 0.5 µM, stronger effect = lower value] | outcome [7] | outcome [8] | outcome [9]

C[C@@H]1CN([C@@H](C)CO)S(=O)(=O)c2ccc(C#Cc3ccc(F)cc3)cc2O[C@H]1CN(C)C(=O)NC1CCCCC1
inactive: outcome [1] | outcome [2] | outcome [3] | outcome [4] | outcome [5] | max activity [6] -9.84% | outcome [7] | outcome [8] | outcome [9]

C[C@@H]1CCCCO[C@@H](CN(C)Cc2ccc(C(F)(F)F)cc2)[C@H](C)CN([C@H](C)CO)C(=O)c2cc(NC(=O)Cc3ccccc3)ccc2O1
inactive: outcome [1] | outcome [2] | outcome [3] | outcome [4] | outcome [5] | max activity [6] -36.2% | outcome [7] | outcome [8] | outcome [9]

C[C@@H]1CCCCO[C@H](CN(C)C(=O)Cc2ccccc2)[C@H](C)CN([C@@H](C)CO)C(=O)c2cc(NC(=O)Nc3ccc(C(F)(F)F)cc3)ccc2O1
inactive: outcome [1] | outcome [2] | outcome [3] | outcome [4] | outcome [5] | max activity [6] 13.6% | outcome [7] | outcome [8] | outcome [9]

O=C(Nc1ccc(C(F)(F)F)cc1)N1C[C@@H]2N[C@H](C1)C2c1ccc(-c2ccccc2)cc1 (some centres not stated)
inactive: outcome [1] | outcome [2] | outcome [3] | outcome [4] | outcome [5] | max activity [6] 13.9% [at 0.26 µM, stronger effect = lower value] | outcome [7] | outcome [8] | outcome [9]

C[C@@H]1CN([C@@H](C)CO)C(=O)Cc2cc(NC(=O)Nc3ccc(C(F)(F)F)cc3)ccc2O[C@H]1CN(C)Cc1ccc(Cl)c(Cl)c1
inactive: outcome [1] | outcome [2] | outcome [3] | outcome [4] | outcome [5] | max activity [6] 9.21% [at 0.26 µM, stronger effect = lower value] | outcome [7] | outcome [8] | outcome [9]

CO[C@H]1CN(C)C(=O)c2cc(NC(=O)c3nc4ccccc4s3)ccc2OC[C@H](C)N(Cc2cccnc2)C[C@H]1C
inactive: outcome [1] | outcome [2] | outcome [3] | outcome [4] | outcome [5] | max activity [6] 15.1% [at 0.26 µM, stronger effect = lower value] | outcome [7] | outcome [8] | outcome [9]

C[C@@H]1CCCCO[C@H](CN(C)C(=O)Nc2ccc(C(F)(F)F)cc2)[C@H](C)CN([C@@H](C)CO)C(=O)c2cc(NS(=O)(=O)c3ccc(Cl)cc3)ccc2O1
inactive: outcome [1] | outcome [2] | outcome [3] | outcome [4] | outcome [5] | max activity [6] -7.31% | outcome [7] | outcome [8] | outcome [9]

COc1ccc(S(=O)(=O)Nc2ccc3c(c2)CC(=O)N([C@@H](C)CO)C[C@@H](C)[C@H](CN(C)Cc2ccc(-c4ccccc4)cc2)O3)cc1
inactive: outcome [1] | outcome [2] | outcome [3] | outcome [4] | outcome [5] | max activity [6] 35.7% [at 1 µM, stronger effect = lower value] | outcome [7] | outcome [8] | outcome [9]

Cc1ccc(S(=O)(=O)Nc2ccc3c(c2)C(=O)N([C@@H](C)CO)C[C@H](C)[C@@H](CN(C)C(=O)Nc2ccc(C(F)(F)F)cc2)OCCCC[C@H](C)O3)cc1
inactive: outcome [1] | outcome [2] | outcome [3] | outcome [4] | outcome [5] | max activity [6] -5.62% | outcome [7] | outcome [8] | outcome [9]

O=S(=O)(c1ccc(F)cc1)N1C[C@H]2[C@@H](c3ccccc31)[C@H](CO)N2Cc1ccccc1Cl
inactive: outcome [1] | outcome [2] | outcome [3] | outcome [4] | outcome [5] | max activity [6] 16.9% | outcome [7] | outcome [8] | outcome [9]

C[C@H]1CCCCO[C@@H](CN(C)C(=O)Nc2ccc(C(F)(F)F)cc2)[C@@H](C)CN([C@@H](C)CO)C(=O)c2cc(NS(=O)(=O)c3cn(C)cn3)ccc2O1
inactive: outcome [1] | outcome [2] | outcome [3] | outcome [4] | outcome [5] | max activity [6] -16.1% | outcome [7] | outcome [8] | outcome [9]

COc1ccc(NC(=O)Nc2ccc3c(c2)CC(=O)N([C@@H](C)CO)C[C@@H](C)[C@@H](CN(C)Cc2ccc(Oc4ccccc4)cc2)O3)cc1
inactive: outcome [1] | outcome [2] | outcome [3] | outcome [4] | outcome [5] | max activity [6] 14.4% [at 18 µM, stronger effect = lower value] | outcome [7] | outcome [8] | outcome [9]

Cc1ccc(S(=O)(=O)Nc2ccc3c(c2)CC(=O)N([C@H](C)CO)C[C@H](C)[C@@H](CN(C)Cc2ccc(Cl)c(Cl)c2)O3)cc1
inactive: outcome [1] | outcome [2] | outcome [3] | outcome [4] | outcome [5] | max activity [6] 29.2% [at 0.26 µM, stronger effect = lower value] | outcome [7] | outcome [8] | outcome [9]
